Among the test systems are HT29 colon; SNB-75 CNS; SNB-19 CNS; U251 CNS; PC-3 prostate; SK-MEL-5 melanoma; UACC-62 melanoma; LOX IMVI melanoma; SK-MEL-28 melanoma; SK-MEL-2 melanoma.
What all share (assay): NCI-60 one-dose screen, 48 h (100 = growth as untreated, 0 = no growth, -100 = all killed)
Settings in all cases: 10 µM

The values below come from PubChem BioAssay (NCI).

About 83,000 compounds went through this panel and 20% of them were active in at least one assay; those are over-represented in the sample as a whole.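 How to read the values: 0–100, growth inhibition (40 = 60% inhibited); 0, no net growth; -100 to 0, cell death (-40 = 40% of starting cells died; -100 = all dead).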 Unmarked numbers belong to inactive results. The source made the active and inactive calls. The calls were made as follows: active = growth percent below 10; inactive = the rest.

On to `COc1ccc(OC)c2c1C(=O)CC2C` (stereo not given), for which the growth in the assay on HT29 colon was 108%; with SNB-75 CNS, 93%; with SNB-19 CNS, 99.6%; with U251 CNS it was 100%; in the assay with PC-3 prostate, 97.5%; in the assay with SK-MEL-5 melanoma, 94.4%. For the same compound, the growth is 96.4% in the assay on UACC-62 melanoma, 100% in the assay on LOX IMVI melanoma, 101% in the assay with SK-MEL-28 melanoma and 121% in the assay with SK-MEL-2 melanoma.
As for `C[C@@H]1C=C2C(=O)O[C@@H]3CC[C@H](C1)[C@]23O`, the growth is 73.8% in the assay on HT29 colon; 69.3% in the assay on SNB-75 CNS; 105% in the assay on SNB-19 CNS; 87.6% in the assay with U251 CNS; 87.2% with PC-3 prostate; 92.8% in the assay with SK-MEL-5 melanoma. Besides, the growth is 91.6% in the assay with UACC-62 melanoma, 55.1% in the assay with LOX IMVI melanoma, 88.1% in the assay on SK-MEL-28 melanoma and 97.3% in the assay with SK-MEL-2 melanoma.
`O=C(Nc1cccc(-n2cc(-c3ccncc3)c(-c3cc(O)cc(Cl)c3)n2)c1)c1cc(C(F)(F)F)cc(C(F)(F)F)c1`: the growth is 19.7% in the assay on HT29 colon; 52.7% with SNB-75 CNS; 63.1% in the assay on SNB-19 CNS; 37.2% in the assay with U251 CNS; 21.7% in the assay on PC-3 prostate; 64.5% in the assay on SK-MEL-5 melanoma. For the same compound, the growth is 69.3% in the assay with UACC-62 melanoma, 10.5% with LOX IMVI melanoma, 63.6% in the assay on SK-MEL-28 melanoma and 57.8% in the assay with SK-MEL-2 melanoma.
For the compound `c1ccc2c(c1)oc1c3cccnc3ccc21`, the growth was 95.8% in the assay with HT29 colon; 70.1% with SNB-75 CNS; 95.3% in the assay on SNB-19 CNS; 97.9% with U251 CNS; 79.3% in the assay with PC-3 prostate; 96.7% with SK-MEL-5 melanoma. For the same compound, the growth was 92.8% with UACC-62 melanoma, 87.1% in the assay on LOX IMVI melanoma, 92.7% with SK-MEL-28 melanoma and 96.9% with SK-MEL-2 melanoma.
`COc1ccc(Cn2c(C(N)=O)cc3c2-c2nc(N)ncc2CCC3)cc1`: the growth was 93.2% in the assay with HT29 colon; 97.2% in the assay on SNB-75 CNS; 102% in the assay with SNB-19 CNS; 99.3% in the assay on U251 CNS; 99.3% in the assay with PC-3 prostate; 98.7% in the assay on SK-MEL-5 melanoma. Also, the growth is 95.4% in the assay on UACC-62 melanoma, 107% with LOX IMVI melanoma, 99.2% in the assay on SK-MEL-28 melanoma and 105% in the assay on SK-MEL-2 melanoma.
Consider `O=[N+]([O-])c1ccc(Oc2cc(Cl)c(Cl)cc2Cl)c(C(F)(F)F)c1`, for which the growth with HT29 colon is 105%; in the assay with SNB-75 CNS, 89.4%; in the assay on SNB-19 CNS, 111%; with U251 CNS, 97.9%; with PC-3 prostate, 92.1%; in the assay on SK-MEL-5 melanoma, 96%. Also, the growth is 97% with UACC-62 melanoma, 99.2% in the assay with LOX IMVI melanoma, 101% in the assay with SK-MEL-28 melanoma and 94.3% with SK-MEL-2 melanoma.
For the compound `COc1ccc(/C=C2/CN(C(=O)c3ccccc3F)C/C(=C\c3ccc(OC)cc3)C2=O)cc1`, the growth in the assay on HT29 colon is -82.5% (active); in the assay with SNB-75 CNS, 68.9%; in the assay with SNB-19 CNS, 77%; with U251 CNS, 9.44% (active); with PC-3 prostate, 52%; in the assay with SK-MEL-5 melanoma, 48.6%. Also, the growth in the assay with UACC-62 melanoma was 56.5%; in the assay on LOX IMVI melanoma it was -54.5% (active); in the assay on SK-MEL-28 melanoma it was 69.4%; in the assay with SK-MEL-2 melanoma, 94.1%.
In the case of `COc1ccc(-c2csc(NC(=O)CSc3nc(C)c(-c4ccccc4)n3Nc3ccccc3)n2)cc1`, the growth was 67.7% with HT29 colon; 49% with SNB-75 CNS; 82.7% with SNB-19 CNS; 61.7% in the assay on U251 CNS; 34% with PC-3 prostate; 54.4% in the assay on SK-MEL-5 melanoma. The growth with UACC-62 melanoma was 47%; in the assay with LOX IMVI melanoma it was 36.8%; in the assay on SK-MEL-28 melanoma, 89.6%; in the assay on SK-MEL-2 melanoma it was 82%.
As for `CN(C)c1ccc(Cc2ccc(N(C)C)cc2Cl)c(Cl)c1`, the growth in the assay on HT29 colon was 102%; with SNB-75 CNS it was 77.7%; in the assay on SNB-19 CNS, 102%; with U251 CNS, 110%; in the assay with PC-3 prostate, 86.8%; with SK-MEL-5 melanoma, 91.9%. Moreover, the growth with UACC-62 melanoma is 88.6%; in the assay with LOX IMVI melanoma it was 96%; with SK-MEL-28 melanoma it was 105%; in the assay with SK-MEL-2 melanoma it was 113%.
